{
  "source": "ChEMBL document CHEMBL3433997",
  "about": "“St. Jude Leishmania screening dataset” (2016)",
  "data": [
    {"target": "Solute carrier family 2, facilitated glucose transporter member 1 (Homo sapiens) (UniProt P11166)", "sequence (P11166 whole entry)": "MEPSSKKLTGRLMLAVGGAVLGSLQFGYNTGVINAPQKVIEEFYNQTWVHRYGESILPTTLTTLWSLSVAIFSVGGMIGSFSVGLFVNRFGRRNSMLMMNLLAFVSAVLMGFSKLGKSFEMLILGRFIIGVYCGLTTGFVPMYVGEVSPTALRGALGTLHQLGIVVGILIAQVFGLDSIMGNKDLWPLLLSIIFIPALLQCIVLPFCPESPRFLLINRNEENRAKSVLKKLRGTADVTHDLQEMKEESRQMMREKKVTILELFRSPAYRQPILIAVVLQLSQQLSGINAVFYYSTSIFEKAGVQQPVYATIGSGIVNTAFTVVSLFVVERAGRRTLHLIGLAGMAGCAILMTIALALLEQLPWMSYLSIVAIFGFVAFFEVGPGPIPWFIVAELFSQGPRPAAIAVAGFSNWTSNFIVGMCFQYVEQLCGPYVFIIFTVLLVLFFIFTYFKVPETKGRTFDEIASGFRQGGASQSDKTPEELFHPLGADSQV", "assay": "ST_JUDE_LEISH: Cytotoxicity at 2uM final concentration against transgenic Leishmania Mexicana promastigotes LmGLUT1 that are glucose transport deficient and complemented with the human glucose transporter GLUT1. Activity is measured by DNA content using SYBR green in vitro", "assay_type": "functional", "units": {"inhibition": "%"}, "values": [
      {"smiles": "CC(C)C[C@@H](CNC[C@H](CC(C)C)NC(=O)OC(C)(C)C)NC(=O)OC(C)(C)C", "inhibition": -0.36},
      {"smiles": "CCCNCc1ccc(-c2ccc(CN(CC3CCCO3)C(=O)COc3ccccc3Cl)cc2)nc1", "note": "(stereo not drawn)", "inhibition": 4.33},
      {"smiles": "O=c1cc(NCCCNCc2cc(Cl)c(Cl)cc2Cl)[nH]c2ccccc12", "inhibition": 0.5},
      {"smiles": "COc1ccc2c(OC)c(CNCCCCCCNCc3ccc4cc(OC)ccc4c3OC)ccc2c1", "inhibition": 106},
      {"smiles": "CC(C)NCc1cccc(-c2ccc(NS(=O)(=O)c3cccc4cccnc34)cc2)c1", "inhibition": 13.8},
      {"smiles": "COc1cccc2cc(C(=O)N[C@@H](CC(C)C)C(=O)N[C@H](C=NN3CCOC3=O)CC(C)C)oc12", "inhibition": 2.15},
      {"smiles": "COc1cccc(Nc2nccc(-c3c(-c4cccc(NC(=O)c5c(F)cccc5F)c4)nn4ccccc34)n2)c1", "inhibition": 5},
      {"smiles": "CN(C)c1cc2c(Nc3ccc4nc(Cc5ccccc5)[nH]c4c3)ncnc2cn1", "inhibition": 4.02},
      {"smiles": "N=C(N)NN=CC(=O)Nc1ccc(Cl)c(C(F)(F)F)c1", "inhibition": 8.87},
      {"smiles": "COc1cc2nc(N3CCC(CNC(=O)c4ccc(-c5ccc(-c6noc(C)n6)cc5)cc4)CC3)nc(N)c2cc1OC", "inhibition": 64.1},
      {"smiles": "COc1ccc(-c2ccc(NC(=O)c3cccc(Cl)c3)cc2)cc1CN1CCCC1", "inhibition": 11.7},
      {"smiles": "O=C(Cc1ccc(NC(=O)c2ccc(O)c(-c3ccc(Cl)c(Cl)c3)c2)cc1)NCCN1CCCCC1", "inhibition": -0.79},
      {"smiles": "O=C(NCc1cccc2ccccc12)[C@@H]1CCCN1C(=O)c1ccc(O)c(-c2ccc(Cl)c(Cl)c2)c1", "inhibition": 3.99},
      {"smiles": "C[C@H](NC(=O)c1c(CN2CCC(NC(=O)CC(C)(C)C)CC2)c(-c2cccs2)nc2ccccc12)C1CCCCC1", "inhibition": 2.07},
      {"smiles": "CN1CCN(S(=O)(=O)c2ccc3nccc(Nc4ccc(Oc5ccccc5)cc4)c3c2)CC1", "inhibition": -3.11},
      {"smiles": "O=C(/C=C/c1ccc(Cl)c(Cl)c1)NCCCCCN1CCC(C(=O)Nc2ccc(Cl)cc2)CC1", "inhibition": 1.92},
      {"smiles": "CC(=O)Nc1nc(C(=O)Nc2cccc(-c3cccc(-c4nc5cccc(C)c5[nH]4)c3)c2)cs1", "inhibition": 6.67},
      {"smiles": "O=S(=O)(c1c(Cl)cc(Cl)cc1Cl)N1CCCCC(c2ccc(F)c(F)c2)=N1", "inhibition": 0.21},
      {"smiles": "COc1cc(Nc2nccc(N3CCC(NS(=O)(=O)c4ccc(NC(C)=O)cc4)CC3)n2)cc(OC)c1OC", "inhibition": -1.13},
      {"smiles": "C=CCNC(=O)C(C)c1ccc2cc(OC)ccc2c1", "note": "(stereo not drawn)", "inhibition": 0.71},
      {"smiles": "CC(C)CNCc1ccc(-c2cccc(CNc3ccc4ncccc4c3)c2)cc1", "inhibition": 4.79},
      {"smiles": "COc1ccc(CNCc2ccc(-c3ccc(-c4nc5ccccc5[nH]4)cc3)cc2)cc1", "inhibition": 17.8},
      {"smiles": "COc1cc2ncnc(Nc3ccc(Br)c(Cl)c3)c2cc1OC", "inhibition": 5.07},
      {"smiles": "Cc1noc(C)c1-c1cccc(CNCc2ccc(-c3ccc(-c4nc5ccccc5[nH]4)s3)cc2)c1", "inhibition": 1.82},
      {"smiles": "COc1ccc(-c2ccc(NC(=O)c3cccc(C#N)c3)cc2)cc1CN1CCN(C)CC1", "inhibition": 4.33},
      {"smiles": "CN1CCC(N2CCN(CCOc3cc(NC(=O)/C=C/c4ccccc4Cl)ccc3Br)CC2)CC1", "inhibition": 0.25},
      {"smiles": "Fc1ccc2[nH]c(-c3ccccc3)nc2c1CN1CCC(N2CCCC2)CC1", "inhibition": -0.78},
      {"smiles": "c1ccc(CNc2nc(NCCc3c[nH]cn3)nc(NCc3cccc4ccccc34)n2)cc1", "inhibition": -1.52},
      {"smiles": "CC(C)(C)SC1SC(SC(C)(C)C)C(OC(=O)c2ccccc2)C(OC(=O)c2ccccc2)C1OC(=O)c1ccccc1", "note": "(stereo not drawn)", "inhibition": -0.52},
      {"smiles": "CC(C)c1cn2c3c(cc(C(=O)N[C@@H](Cc4ccccc4)[C@H](O)CNC4CCOCC4)cc13)N(C)S(=O)(=O)CC2", "inhibition": 3.12},
      {"smiles": "COc1ccc2nc(C)cc(Nc3ccc(N4CCN(C)CC4)cc3)c2c1", "inhibition": 0.93},
      {"smiles": "O=C(Cc1ccc(F)cc1)NC1CCN(c2ccnc3cc(Cl)ccc23)C1", "note": "(stereo not drawn)", "inhibition": 0.69},
      {"smiles": "O=C(NCc1ccc(F)cc1)c1ccc(N2CCN(c3ccncc3)CC2)cn1", "inhibition": 2.68},
      {"smiles": "NC1CCN(Cc2ccc(-c3ccc(-c4nc5ccccc5[nH]4)cc3)cc2)C1", "note": "(stereo not drawn)", "inhibition": 12.9},
      {"smiles": "Cc1ccc(NC(=O)c2ccc3ncccc3c2)cc1OC1CCN(Cc2ccsc2)C1", "note": "(stereo not drawn)", "inhibition": 3.87},
      {"smiles": "O=C(Cc1ccccc1)NC(Nc1ccc([N+](=O)[O-])cc1)C(Cl)(Cl)Cl", "note": "(stereo not drawn)", "inhibition": -0.19},
      {"smiles": "CC(C)CN(C)Cc1ccc(-c2ccc(-c3nc4ccccc4[nH]3)s2)cc1", "inhibition": -1.24},
      {"smiles": "CCOC(=O)c1ccc(-n2c(C)cc(C=C3SC(=Nc4ccccc4)N(C4CCCC4)C3=O)c2C)cc1", "inhibition": 3.76},
      {"smiles": "CC(C)c1ccc(NC(=O)c2ccc(C(=O)NC3CCN(CC4CCCCC4)C3)cc2)cc1", "note": "(stereo not drawn)", "inhibition": 3.72}
    ]},
    {"target": "Hexose transporter 1 (Plasmodium falciparum) (UniProt O97467)", "assay": "ST_JUDE_LEISH: Cytotoxicity at 2uM final concentration against transgenic Leishmania Mexicana promastigotes LmPfHT that are glucose transport deficient and complemented with the Plasmodium falciparum hexose transporter. Activity is measured by DNA content using SYBR green in vitro", "assay_type": "functional", "units": {"inhibition": "%"}, "values": [
      {"smiles": "CC(C)C[C@@H](CNC[C@H](CC(C)C)NC(=O)OC(C)(C)C)NC(=O)OC(C)(C)C", "inhibition": -2.4},
      {"smiles": "CCCNCc1ccc(-c2ccc(CN(CC3CCCO3)C(=O)COc3ccccc3Cl)cc2)nc1", "note": "(stereo not drawn)", "inhibition": 4.73},
      {"smiles": "O=c1cc(NCCCNCc2cc(Cl)c(Cl)cc2Cl)[nH]c2ccccc12", "inhibition": -0.04},
      {"smiles": "COc1ccc2c(OC)c(CNCCCCCCNCc3ccc4cc(OC)ccc4c3OC)ccc2c1", "inhibition": 107},
      {"smiles": "CC(C)NCc1cccc(-c2ccc(NS(=O)(=O)c3cccc4cccnc34)cc2)c1", "inhibition": 8.78},
      {"smiles": "COc1cccc2cc(C(=O)N[C@@H](CC(C)C)C(=O)N[C@H](C=NN3CCOC3=O)CC(C)C)oc12", "inhibition": 4.14},
      {"smiles": "COc1cccc(Nc2nccc(-c3c(-c4cccc(NC(=O)c5c(F)cccc5F)c4)nn4ccccc34)n2)c1", "inhibition": 13.3},
      {"smiles": "CN(C)c1cc2c(Nc3ccc4nc(Cc5ccccc5)[nH]c4c3)ncnc2cn1", "inhibition": 5.87},
      {"smiles": "N=C(N)NN=CC(=O)Nc1ccc(Cl)c(C(F)(F)F)c1", "inhibition": 7.04},
      {"smiles": "COc1cc2nc(N3CCC(CNC(=O)c4ccc(-c5ccc(-c6noc(C)n6)cc5)cc4)CC3)nc(N)c2cc1OC", "inhibition": 45.5},
      {"smiles": "COc1ccc(-c2ccc(NC(=O)c3cccc(Cl)c3)cc2)cc1CN1CCCC1", "inhibition": 2.9},
      {"smiles": "O=C(Cc1ccc(NC(=O)c2ccc(O)c(-c3ccc(Cl)c(Cl)c3)c2)cc1)NCCN1CCCCC1", "inhibition": -0.35},
      {"smiles": "O=C(NCc1cccc2ccccc12)[C@@H]1CCCN1C(=O)c1ccc(O)c(-c2ccc(Cl)c(Cl)c2)c1", "inhibition": 2.59},
      {"smiles": "C[C@H](NC(=O)c1c(CN2CCC(NC(=O)CC(C)(C)C)CC2)c(-c2cccs2)nc2ccccc12)C1CCCCC1", "inhibition": 1.16},
      {"smiles": "CN1CCN(S(=O)(=O)c2ccc3nccc(Nc4ccc(Oc5ccccc5)cc4)c3c2)CC1", "inhibition": -1.4},
      {"smiles": "O=C(/C=C/c1ccc(Cl)c(Cl)c1)NCCCCCN1CCC(C(=O)Nc2ccc(Cl)cc2)CC1", "inhibition": 0.72},
      {"smiles": "CC(=O)Nc1nc(C(=O)Nc2cccc(-c3cccc(-c4nc5cccc(C)c5[nH]4)c3)c2)cs1", "inhibition": 1.89},
      {"smiles": "O=S(=O)(c1c(Cl)cc(Cl)cc1Cl)N1CCCCC(c2ccc(F)c(F)c2)=N1", "inhibition": 2.09},
      {"smiles": "COc1cc(Nc2nccc(N3CCC(NS(=O)(=O)c4ccc(NC(C)=O)cc4)CC3)n2)cc(OC)c1OC", "inhibition": -0.44},
      {"smiles": "C=CCNC(=O)C(C)c1ccc2cc(OC)ccc2c1", "note": "(stereo not drawn)", "inhibition": 0.77},
      {"smiles": "CC(C)CNCc1ccc(-c2cccc(CNc3ccc4ncccc4c3)c2)cc1", "inhibition": 3.71},
      {"smiles": "COc1ccc(CNCc2ccc(-c3ccc(-c4nc5ccccc5[nH]4)cc3)cc2)cc1", "inhibition": 14.9},
      {"smiles": "COc1cc2ncnc(Nc3ccc(Br)c(Cl)c3)c2cc1OC", "inhibition": 5.81},
      {"smiles": "Cc1noc(C)c1-c1cccc(CNCc2ccc(-c3ccc(-c4nc5ccccc5[nH]4)s3)cc2)c1", "inhibition": 1.38},
      {"smiles": "COc1ccc(-c2ccc(NC(=O)c3cccc(C#N)c3)cc2)cc1CN1CCN(C)CC1", "inhibition": 6.51},
      {"smiles": "CN1CCC(N2CCN(CCOc3cc(NC(=O)/C=C/c4ccccc4Cl)ccc3Br)CC2)CC1", "inhibition": 2.87},
      {"smiles": "Fc1ccc2[nH]c(-c3ccccc3)nc2c1CN1CCC(N2CCCC2)CC1", "inhibition": 0.83},
      {"smiles": "c1ccc(CNc2nc(NCCc3c[nH]cn3)nc(NCc3cccc4ccccc34)n2)cc1", "inhibition": 0.21},
      {"smiles": "CC(C)(C)SC1SC(SC(C)(C)C)C(OC(=O)c2ccccc2)C(OC(=O)c2ccccc2)C1OC(=O)c1ccccc1", "note": "(stereo not drawn)", "inhibition": -0.69},
      {"smiles": "CC(C)c1cn2c3c(cc(C(=O)N[C@@H](Cc4ccccc4)[C@H](O)CNC4CCOCC4)cc13)N(C)S(=O)(=O)CC2", "inhibition": 2.83},
      {"smiles": "COc1ccc2nc(C)cc(Nc3ccc(N4CCN(C)CC4)cc3)c2c1", "inhibition": 2.03},
      {"smiles": "O=C(Cc1ccc(F)cc1)NC1CCN(c2ccnc3cc(Cl)ccc23)C1", "note": "(stereo not drawn)", "inhibition": 1.78},
      {"smiles": "O=C(NCc1ccc(F)cc1)c1ccc(N2CCN(c3ccncc3)CC2)cn1", "inhibition": -0.85},
      {"smiles": "NC1CCN(Cc2ccc(-c3ccc(-c4nc5ccccc5[nH]4)cc3)cc2)C1", "note": "(stereo not drawn)", "inhibition": 10.4},
      {"smiles": "Cc1ccc(NC(=O)c2ccc3ncccc3c2)cc1OC1CCN(Cc2ccsc2)C1", "note": "(stereo not drawn)", "inhibition": 1.3},
      {"smiles": "O=C(Cc1ccccc1)NC(Nc1ccc([N+](=O)[O-])cc1)C(Cl)(Cl)Cl", "note": "(stereo not drawn)", "inhibition": 1.43},
      {"smiles": "CC(C)CN(C)Cc1ccc(-c2ccc(-c3nc4ccccc4[nH]3)s2)cc1", "inhibition": -0.64},
      {"smiles": "CCOC(=O)c1ccc(-n2c(C)cc(C=C3SC(=Nc4ccccc4)N(C4CCCC4)C3=O)c2C)cc1", "inhibition": 3.52},
      {"smiles": "CC(C)c1ccc(NC(=O)c2ccc(C(=O)NC3CCN(CC4CCCCC4)C3)cc2)cc1", "note": "(stereo not drawn)", "inhibition": 4.18}
    ]}
  ]
}
